Test results: the supplement of paper PMC10941209

These molecules were tested on HFF (assay: cell viability relative to DMSO control; higher = less cytotoxic). Details: 1 µM; 72 h.
Method: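 Single-dose cytotoxicity screen of the MMV Pandemic Response Box at 1 uM on human foreskin fibroblasts (HFF), 72 h at 37 C. Viability measured by MTT (OD 550 nm) and normalised to the DMSO control (% survival).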

Row | SMILES | cell viability
1 | C[C@@H](NC(=O)c1cccc(-c2cnc(-c3cc4ccccc4cn3)[nH]2)c1)c1ccc(F)cc1 | 74.3%
2 | Oc1cccc(C(Nc2nccs2)c2ccc3cccnc3c2O)c1 (configuration not stated) | 72%
3 | O=C(c1ccccc1)N1CCN(c2ccccc2NC(=O)C(Cl)(Cl)Cl)CC1 | 65%
4 | c1cc(CN2CCCNCCNCCCNCC2)ccc1CN1CCCNCCNCCCNCC1 | 63.9%
5 | CCc1nc2ccccn2c1C(=O)NCc1ccccc1 | 66.8%
6 | CN(C)c1[nH]c(=O)ncc1F | 72%
7 | OB1OCc2cc(Cl)ccc21 | 68.1%
8 | Nc1nc(NC2Cc3ccc(F)cc3C2)nc(N2CCCCC2)n1 (configuration not stated) | 72.4%
9 | Cc1cc(C2CCCCC2)n(O)c(=O)c1 | 78.2%
10 | CCc1c(O)nc2ccc(F)cc2c1OCC1CCC1 | 56.8%
11 | C[C@H]1CC[C@@]2(O)C(C)(C)[C@@H]3CC[C@@]2(C)[C@H]1C3 | 65.2%
12 | O=C(NC(=O)N1CCCc2ccccc21)c1cccc(Cl)c1 | 75.5%
13 | NS(=O)(=O)c1ccc(NC(=O)NC(c2ccccc2)c2ccccc2)cc1 | 72.8%
14 | COc1nc2ccc(Br)cc2cc1[C@@H](c1ccccc1)[C@@](O)(CCN(C)C)c1cccc2ccccc12 | 72.3%
15 | CCOc1noc2cc(OCCC3CCN(c4ccc(C)nn4)CC3)ccc12 | 53%
16 | O=S(=O)(Nc1ccc(O)cc1)c1cccc2cccnc12 | 66.5%
17 | Cc1nc(N(C)C(=O)Cc2ccc(-c3ccccn3)cc2)sc1S(N)(=O)=O | 66.3%
18 | O=C1c2cccc3cccc(c23)C(=O)N1CC1CO1 (configuration not stated) | 63.8%
19 | NCCCc1ccccc1C(=O)Nc1ncc([N+](=O)O)s1 | 65%

Row | SMILES | cell viability
20 | O=[N+]([O-])/C(Br)=C/c1ccc(Br)o1 | 63.2%
21 | Cc1c[nH]c(=O)nc1NCc1ccccc1 | 66.7%
22 | OC(Cn1cncn1)(Cn1cncn1)c1ccc(F)cc1F | 66.7%
23 | CC(C)Nc1nc2cc(Cl)c(Cl)cc2n1[C@H]1O[C@@H](CO)[C@H](O)[C@@H]1O | 67.8%
24 | Nc1nc(N)c2c(Sc3ccccc3)cccc2n1 | 68.7%
25 | N=C(N)c1ccc(COc2ccc(Cl)cc2)cc1 | 65.4%
26 | COc1ccc(C(C)(C)C)cc1NC(=O)C(=O)c1ccc(OCCN2CCOCC2)c2ccccc12 | 69.1%
27 | C[C@H](NC(CC(=O)c1ccccc1C(F)(F)F)C(=O)O)c1ccccc1 (some centres not stated) | 63.6%
28 | N=c1n(CCN2CCCCC2)c2ccccc2n1CC(O)COc1ccc(Cl)cc1Cl (configuration not stated) | 81.4%
29 | Cc1nc(-c2ccc(C3N(C)c4ccc(F)cc4C(=O)N3c3ccccc3)s2)cs1 (configuration not stated) | 65.2%
30 | O=c1cc(OCc2ccccc2)ccn1Cc1ccccc1 | 68.5%
31 | Nc1ccc2oc(=O)ccc2c1I | 69.6%
32 | N#Cc1cc([N+](=O)[O-])ccc1Oc1ccccc1Cl | 72.5%
33 | O[C@@](Cn1cnnn1)(c1ccc(F)cc1F)C(F)(F)c1ccc(-c2ccc(OCC(F)(F)F)cc2)cn1 | 58.9%
34 | Nc1nc2c(ncn2/C=C2/CC2(CO)CO)c(=O)[nH]1 | 63.8%
35 | Cn1cc(NC(=O)c2cc(NC(=O)c3ccc(/C=C/c4cnc5ccccc5c4)cc3)cn2C)cc1C(=O)NCCN1CCOCC1 | 69.2%
36 | O=C(N[C@H](Cc1cccc2ccccc12)C(=O)NCCc1c[nH]cn1)C1Cc2ccccc2C1 | 62.3%
37 | Cc1ccc(NC(=O)c2cc(Cl)ccc2O)cc1 | 65.7%
